High-throughput results: PubChem BioAssay, National Center for Advancing Translational Sciences (NCATS)
Compounds with a hit are over-represented: about 19% of the library has one in this group of screens.
TDP1 cell CPT: qHTS for Inhibitors of human tyrosyl-DNA phosphodiesterase 1 (TDP1): qHTS in cells in presence of CPT; chicken DT40 Tdp1-/-;hTDP1 cells + 20 nM CPT, ATP luminescence, 48 h; Potency, µM (series often up to 46.2 µM), without a hit: at the highest dose activity change, negative = growth inhibition, usual class: inhibitors; 420,000 tested, 12% active; further: potency means the concentration at half of the fitted maximal effect; nearly all actives have a fitted effect of over 55% in size
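Cell growth measured by CellTiter-Glo luminescence after a minimum 48 h, 37 C compound exposure with 20 nM CPT in Tdp1-knockout DT40 cells stably expressing hTDP1, seeded 400/well; qHTS titration format.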
HT1080-NT tox: qHTS for induction of synthetic lethality in tumor cells producing 2HG: qHTS for the HT-1080-NT fibrosarcoma cell line; HT-1080-NT fibrosarcoma viability, CellTiter-Glo ATP luminescence, 48 h; Potency, µM (top dose mostly 46.1 µM), without a hit: top-dose activity, negative = less viability, most hits filed as cytotoxic; 360,000 tested, 1.6% active;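 further: NT is the 2HG producing partner of a matched IDH1 knockdown line; potency means the concentration at half of the fitted maximal effect; 0% = DMSO-treated cells and -100% = media-only wells without cells; nearly all actives have a fitted effect of over 55% in size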
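A 48-hour cytotoxicity screen used HT-1080-NT cells plated 2 hours before compound delivery. ATP-based CellTiter-Glo luminescence measured viability, normalized to DMSO and no-cell controls.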
IL1B secr inh: qHTS for Inhibitors of Inflammasome Signaling: IL-1-beta AlphaLISA Primary Screen. 360,000 tested, 4.7% active. THP-1 LPS/ATP IL-1B secretion, AlphaLISA, 16 h; active compounds read low. activity change, % at 57.5 µM; in the data active means activity change below about -50%; inconclusive means mostly about -30% to -49%
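Secreted IL-1B measured by AlphaLISA bead assay after 16 h compound exposure of THP-1 cells; compounds (final up to 57.5 uM) added 1 h before LPS (250 ng/mL) and ATP (1.25 mM) stimulation; lower signal means less secretion.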
TDP1 cell noCPT: qHTS for Inhibitors of human tyrosyl-DNA phosphodiesterase 1 (TDP1): qHTS in cells in absence of CPT; DT40 Tdp1-/- hTDP1 cells, no CPT, ATP luminescence, 48 h; Potency, µM (top dose mostly 46.2 µM), without a hit: at the top dose activity change, negative = growth inhibition, usual class: inhibitors; 420,000 tested, 15% active; AID 686978, 2013; further: potency means the concentration at half of the fitted maximal effect; nearly all actives have a fitted effect of over 55% in size
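Stably hTDP1-transfected Tdp1-null chicken DT40 cells were treated with library compounds minus camptothecin and grown for at least 48 hr at 37 °C, after which cellular ATP was quantified by luminescence.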
HT1080 IDH1KD tx: qHTS for induction of synthetic lethality in tumor cells producing 2HG: qHTS for the HT-1080-IDH1KD cell line; Potency, µM (titrated, usually from 46.1 µM), for inactives: at the highest dose activity, negative = toxicity, hits mostly cytotoxic; 360,000 tested, 2% active; HT-1080 IDH1 knockdown viability, ATP luminescence, 48 h;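 further: potency means the concentration at half of the fitted maximal effect; 0% = DMSO wells and -100% = cell-free medium wells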
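After a 2 h attachment period, IDH1KD HT-1080 cells took pin-transferred compound for 48 h at 37 °C; ATP-based luminescence after 10 min room-temperature reagent incubation reported viability.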
uPA generation: qHTS for Inhibitors of Cell Surface uPA Generation; AID 540303, 2011; cell surface uPA generation assay, qHTS; 330,000 tested, 0.31% active; Potency, µM (top dose mostly 38.3 µM), inactives show at the top dose activity change, negative = inhibition, usual class: inhibitors; active means well fitted inhibition curve with a large enough effect; inconclusive means small, poorly fitted or top-dose-only effect; inactive means no such curve, though single readings can be large or run the other way; tested in mouse RAW 264.7 cells; further: potency means the concentration at half of the fitted maximal effect; nearly all actives have a fitted effect of over 55% in size
* marks the source's active call; other numbers are inactive results; ? = inconclusive; / = no result shown; [ ] = another dose, or the depositor's remark. Unless noted, the call rests on the fitted dose curve; in most records, active means well fitted curve in the direction sought with a large enough effect; inconclusive means small, poorly fitted or top-dose-only effect, or another doubt; inactive means no such curve, though single readings can be large; an effect the other way counts as inactive or inconclusive. Unless noted, on the % scale 0 is the no-effect control and ±100 the full control effect.

SMILES	TDP1 cell CPT	HT1080-NT tox	IL1B secr inh	TDP1 cell noCPT	HT1080 IDH1KD tx	uPA generation
COc1ccc(NC(=O)c2oc3ccc(S(=O)(=O)N4CCC5(CC4)OCCO5)cc3c2C)cc1	16µM*	?	-19	?	-28%	/
O=C1C=CC(=O)C(C2=C3C(=O)N(CCc4ccccc4)CC(=O)N3CCC2)=C1	1.3µM*	-1%	?	1.3µM*	?	4%
CCNC(COC(=O)c1ccc([N+](=O)[O-])cc1)C1CCCCC1 (stereo not given)	?	9%	16	?	2%	6%
O=C(NCc1ccccc1)c1cccc2c(-c3ccc(F)c(F)c3)coc12	?	?	-18	?	?	/
COC(CNC(=O)c1cn(C)c2ccc(S(=O)(=O)N(C)C3CCCCC3)cc2c1=O)OC	-25%	?	-18	?	-29%	-1%
O=C(NCc1ccc2c(c1)OCO2)c1cc(-c2ccccc2)c(N2CCOCC2)s1	?	-13%	?	21µM*	-13%	-4%
CN(C)c1ccc(N2[C@@H](CC(=O)O)c3cc(C(F)(F)F)ccc3S2(=O)=O)cc1	?	-2%	10	?	2%	2%
COCCn1c(=O)c(-c2ccccc2)nc2cnc(Nc3cccc(OC)c3)nc21	-6%	/	/	3%	/	/
Cc1ccc(S(=O)(=O)N2CCCCC2)cc1NCC(=O)Nc1ccc(Br)cc1F	4.6µM*	?	?	3.7µM*	?	/
COC(=O)C1=C(C(=O)OC)[C@@H]2Nc3ccccc3[C@@]23C[C@@H](C(=O)OC)N=C3N1	-5%	1%	9	-7%	-2%	6%
COc1ccc(NC(=O)CN2C(=O)c3cccnc3Sc3ccccc32)cc1OC	?	/	/	16µM*	/	/
COc1cccc(CNC(=O)c2c3c(nc4ccccc24)C(=O)N(C2CCCCC2)C3)c1	13µM*	/	/	21µM*	/	/
O=C(Nc1cccnc1)C1CC(=O)N(c2ccc(F)cc2)C1 (stereo not given)	-7%	14%	5	-21%	-2%	8%
O=c1c(-c2cccs2)nc2ccccc2n1C(c1ccccn1)c1nc2ccccc2[nH]1 (stereo not given)	?	-1%	-8	15µM*	-17%	/
CC(C)CN(CCCNC(=O)c1cc(-c2ccc(Br)s2)nc2ccccc12)CC(C)C	?	/	/	-26%	/	/
COc1cc(OC)c(OC)cc1CN1CCOc2ccc(CN3C[C@@H](C)O[C@@H](C)C3)cc2C1	-19%[9.04 µM]	/	/	?	/	/
COC(=O)CS(=O)(=O)c1nnc([C@H](Cc2ccccc2)NC(=O)OC(C)(C)C)o1	1.5µM*	?	-102*	1.6µM*	?	-10%
Cc1ccc(S(=O)(=O)N2CCCC(c3nnc4n3-c3ccccc3SC4)C2)cc1 (stereo not given)	?	0%	-10	15µM*	-1%	-8%
CCC(=O)Nc1ccc(Cl)c(NC(=S)NC(=O)COc2ccc(Cl)cc2)c1	-21%	-22%	19	-31%	-27%	1%
CN1C(=O)Cc2cc(S(=O)(=O)CCC(=O)N3CCN(c4ccccc4F)CC3)ccc21	?	/	/	3%	/	/
O=[N+]([O-])c1ccc(C=NNc2ccccc2)cc1	-7%	-10%	-6	?	?	7%
CCOC(=O)c1c(NC(=O)C(C)Sc2cn(CCNC(=O)c3ccccc3OC)c3ccccc23)sc2c1CCC2 (stereo not given)	18µM*	/	/	5.2µM*	/	/
CCOCCCNC(=O)c1cc2c(s1)-c1ccccc1SC2	-12%	10%	-3	-12%	13%	-2%
CC(=O)Nc1cc(-c2cccc(NS(C)(=O)=O)c2)cn2c(-c3cccc(C(F)(F)F)c3)cnc12	18µM*	?	0	18µM*	?	/
COc1ccc(/C=C/CN2CCC(C(=O)NC(c3ccc(F)cc3)c3ccc4ccccc4n3)CC2)cc1 (stereo not given)	18µM*	16µM*	?	21µM*	10µM*	/
SMILES	TDP1 cell CPT	HT1080-NT tox	IL1B secr inh	TDP1 cell noCPT	HT1080 IDH1KD tx	uPA generation
CC(=O)N1CCc2cc(S(=O)(=O)CCC(=O)Nc3ccc(Cl)cc3F)ccc21	-21%	1%	-7	-3%	2%	0%
Cc1cc(C(=O)N2CCCC(N3CCN(c4cccc(C(F)(F)F)c4)CC3)C2)nn1C (stereo not given)	?	-3%	20	?	0%	-5%
CCOC(=O)N1CCN(c2nc3ccc(C)cc3n3cnnc23)CC1	-27%	2%	-10	-17%	0%	-7%
CCOC(=O)c1sc(NC(=O)c2cccnc2)c(C#N)c1C	9%	-1%	-11	-1%	-4%	12%
COc1cc(C(=O)OC(C)CN2CCCCC2)cc(OC)c1OC (stereo not given)	-4%	3%	14	7%	3%	3%
CCN(CC)C(=O)N1c2ccccc2C=Cc2ccccc21	9.2µM*	-19%	0	10µM*	?	8%
CC1Cc2cccc3ccc(=O)n(c23)C1 (stereo not given)	-29%	11%	23	-12%	18%	-3%
COc1ccccc1C(=O)NC(=O)COC(=O)Cn1cnc2c1c(=O)n(C)c(=O)n2C	2%	18%	33	-16%	13%	3%
O=C1CCCC2=C1C(c1cccc(Br)c1)n1nc(-c3ccco3)nc1N2 (stereo not given)	?	11%	-94*	?	3%	3%
CC1=C(C(=O)N2CCCCCC2)CC(CC(=O)NC2CCCC2)C(=O)N1Cc1ccccc1 (stereo not given)	-29%	14%	-5	-16%	15%	/
Cc1cccn2c(=O)c3cc(C(=O)NCC4CCCO4)c(=N)n(CCN4CCOCC4)c3nc12 (stereo not given)	12%	1%	-51*	-14%	-7%	-11%
CCOc1ccc(-n2c(SCC(=O)Nc3ccc(CC)cc3)nc3n[nH]c(C)c3c2=N)cc1	?	?	-29	21µM*	18µM*	-5%
O=C(NC(=S)N1CCN(c2ccc([N+](=O)[O-])cc2)CC1)c1ccccc1F	?	5%	-10	21µM*	23%	0%
CCCC1C(=O)Nc2ccccc2N1C(=O)c1ccc(C(C)(C)C)cc1 (stereo not given)	?	9.2µM*	-82*	21µM*	?	-6%
COC(=O)C1=C(C)NC(C)=C(C(=O)O[C@@H]2CCCN(Cc3ccccc3)C2)[C@@H]1c1cccc([N+](=O)[O-])c1	18µM*	?	?	10µM*	?	?
COc1ccc(C(=O)NCC(c2cccnc2)N2CCN(c3ccc(F)cc3)CC2)cc1OC (stereo not given)	?	10%	-9	?	-7%	-14%
CCOC(=O)c1c(NC(=O)COC(=O)c2ccccc2NC)sc(C(=O)N(C)C)c1C	?	-28%	-79*	?	?	-2%
O=[N+]([O-])c1cccc(-c2ccc(C(=S)N3CCOCC3)o2)c1	-7%	-4%	-16	?	-10%	-6%
